Screens deposited in PubChem BioAssay by several laboratories.
GDH-TPI counter – inhibits GDH-TPI coupling enzymes, artifact for Mtb FBA screen; GDH-TPI coupled enzyme counterscreen, NADH absorbance; inhibition, % at 4.8 µM; hit rate 1.2% among 360,000; in the data active = inhibition above about 30%;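 also: 0% = DMSO wells and 100% = wells lacking the enzyme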
3CLpro inhibitor – SARS-CoV 3CLpro protease inhibition; P0C6X7; AID 1706; recombinant SARS-CoV 3CLpro, quenched FRET peptide cleavage; hit rate 0.14% among 290,000; inhibition, % at 6 µM; in the data active = inhibition above about 12%
FBA Mtb inh – Mtb fructose-bisphosphate aldolase inhibition; inhibition, % at 1 µM; AID 588726; purified M. tuberculosis FBA, fluorescence read-out; P9WQA3; hit rate 2.3% among 360,000; in the data active = inhibition above about 27%;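 also: 0% = vehicle and 100% = reference inhibitor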
Target sequence (P9WQA3 whole entry, looked up): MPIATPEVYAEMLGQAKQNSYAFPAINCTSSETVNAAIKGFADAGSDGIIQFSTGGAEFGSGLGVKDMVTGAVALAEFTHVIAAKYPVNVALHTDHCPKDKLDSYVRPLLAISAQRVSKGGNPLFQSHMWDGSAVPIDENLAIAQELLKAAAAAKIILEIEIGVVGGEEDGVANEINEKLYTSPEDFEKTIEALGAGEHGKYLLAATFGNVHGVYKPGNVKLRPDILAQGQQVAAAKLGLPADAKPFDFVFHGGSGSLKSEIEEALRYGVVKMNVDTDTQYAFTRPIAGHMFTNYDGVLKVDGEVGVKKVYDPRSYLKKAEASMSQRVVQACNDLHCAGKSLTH
BioA inh – BioA (M. tuberculosis) enzyme inhibition; purified M. tuberculosis BioA enzyme, plate reader; inhibition, % at 9.99 µM; hit rate 0.096% among 360,000; in the data active = inhibition above about 40%
FadD28 binding – M. tuberculosis FadD28 bisubstrate binding inhibition. FadD28 bisubstrate probe binding, fluorescence polarization. inhibition, % at 12.5 µM. hit rate 0.22% among 360,000; in the data active = inhibition above about 8.5%, passing the limit was not always enough
Starred values were filed as active, the others as inactive; · = not tested or not shown; + = active, no number. Rows were chosen to be rich in hits. Some 3.1% of all compounds tested hit in one or more screens of this group.

SMILES	GDH-TPI counter	3CLpro inhibitor	FBA Mtb inh	BioA inh	FadD28 binding
COc1ccc(CC(=O)c2ccc(O)cc2O)cc1	43.1*	7.4	2.5	0.2	-1.5
CCOC(=O)c1sc2nc(CC(C)C)c3c(c2c1N)CCC3	7.8	2.5	14.5	·	-1.1
COc1cc2c(cc1OC)C1=NC(=O)CN1C(SCc1ccccc1C)=N2	9.3	6.2	27.3*	-1.4	-4.6
O=C(C[C@@H]1CC[C@@H]2[C@H](COC[C@H](O)CN2Cc2cccc(-c3ccncc3)c2)O1)N1CCN(c2ccccc2)CC1	·	·	·	0.9	·
C/C(=N\NC(=O)c1ccc(O)cc1)c1ccc(N2CCOCC2)cc1	21.5	3.0	0.5	·	-0.7
COc1ccc(/C=C/C(=O)N2CCN(c3ccccn3)CC2)cc1	12.0	-1.3	-0.5	-1.1	·
C=C(C)c1cccc(C(C)(C)NC(=O)Nc2ccc(OC)nc2)c1	1.1	8.5	148.5*	-1.0	-1.1
COc1cc(/C=N/NC(=O)c2cc(-c3c(C)nn(-c4ccccc4)c3C)n[nH]2)ccc1O	33.0*	1.2	-1.4	1.5	-5.4
O=C(Nc1ccc(F)cc1)N[C@@H]1CC[C@@H](CC(=O)N2CCCCC2)O[C@H]1CO	·	·	·	0.6	·
CCC(CC)COC(=O)C1=C(C)NC(=O)NC1c1ccc(N(C)C)cc1 (configuration not stated)	-2.2	-2.8	183.8*	-1.5	0.3
CCCNC(=O)N1[C@H](C#N)[C@H](c2ccc(-c3cccc(OC)c3)cc2)[C@@H]1CO	·	·	·	-0.6	·
COc1cccc(NC(=O)CN(C)C(=O)c2cc3c(s2)CCCCC3)c1	-3.2	·	-1.3	-0.2	12.6*
COc1ccc(NC(=O)Nc2cccc3c2O[C@H](CN(C)C(=O)Nc2ccc(OC)cc2)[C@@H](C)CN([C@@H](C)CO)C3=O)cc1	·	·	·	0.1	·
Cc1ccccc1-c1nc2ccccc2[nH]1	9.0	-8.0	6.0	0.0	-0.5
Cc1noc(/C=C/N(C)C)c1S(=O)(=O)N1CCCC(C(=O)NCCC2=CCCCC2)C1 (configuration not stated)	46.1*	-0.2	-0.6	-1.6	-0.5
Cc1nn(-c2ccccc2)c(C)c1/C=N/NC(=O)c1cc(O)cc(O)c1	6.6	1.3	1.9	1.6	0.3
C[C@H](CO)N1C[C@H](C)[C@H](CN(C)Cc2ccc(C(=O)O)cc2)Oc2ccc(NC(=O)Cc3ccccc3)cc2CC1=O	·	·	·	0.9	·
O=C(COc1ccccc1Br)c1ccc(O)cc1O	44.3*	4.4	-0.6	0.3	-3.8
O=C(N/N=C/c1ccc([N+](=O)[O-])cc1)c1cccnc1	28.2	0.7	0.1	7.2	-3.4
CCOC(=O)C(=CNc1ccc(N2CCOCC2)cc1)C(=O)OCC	63.3*	-1.5	-2.9	-0.3	-1.9
Nc1nc2nn(-c3ccccc3)nc2c(=O)[nH]1	14.3	-2.6	199.2*	-1.0	·
O=C(N/N=C/c1ccccn1)c1[nH]c2ccc([N+](=O)[O-])cc2c1-c1ccccc1	41.5*	7.0	-1.7	-0.6	-14.3
COc1cc(C(C(=O)NCC2CCCO2)N(C(=O)Cn2nnc3ccccc32)c2ccc(C(C)=O)cc2)ccc1O (configuration not stated)	-1.5	-1.7	0.4	-0.9	-1.9
COc1ccc(NC(=O)N(C)C[C@@H]2OCCCC[C@@H](C)Oc3ccc(NS(=O)(=O)c4c(C)noc4C)cc3C(=O)N([C@H](C)CO)C[C@H]2C)cc1	·	·	·	-0.6	·
COc1ccc2c(COC(=O)c3cccc(S(=O)(=O)NCC(C)C)c3)cc(=O)oc2c1	0.4	8.3	41.6*	-0.9	-5.3
SMILES	GDH-TPI counter	3CLpro inhibitor	FBA Mtb inh	BioA inh	FadD28 binding
Cc1c(CC(=O)NCC(=O)NCC(=O)N[C@@H](Cc2ccccc2)C(=O)O)c(=O)oc2c(C)c(O)ccc12	11.8	·	+	-0.8	1.1
Nc1nn2cc(-c3ccccc3)nc2c2ccccc12	4.3	2.5	+	·	0.0
COc1cc(/C=N/Nc2ccccn2)ccc1O	25.2	-2.1	0.6	·	-1.0
CCS(=O)(=O)Nc1ccc2c(c1)C(=O)N(C)C[C@@H](OC)[C@@H](C)CN(C)[C@@H](C)CO2	·	·	·	-2.3	·
COCCN(C(=O)COC(=O)c1ccccc1Cc1ccccc1)c1c(N)n(Cc2ccccc2)c(=O)[nH]c1=O	1.7	·	-2.3	1.0	-5.3
Cc1cc(OCc2nn[nH]n2)c2c3c(c(=O)oc2c1)CCC3	-3.2	9.9	+	0.4	-4.9
CCCCNc1c(-c2ccc(OC)c(Sc3ccc(OC)cc3)c2)nc2ccccn12	13.8	·	28.1*	-0.3	0.2
COc1cccc(Nc2nc3ccccc3nc2NS(=O)(=O)c2cccs2)c1	37.3*	0.6	17.4	-1.1	0.8
Cc1c(OCc2nn[nH]n2)ccc2c3c(c(=O)oc12)CCCC3	7.0	0.6	124.4*	1.3	-3.1
CNC[C@@H]1Oc2c(NC(=O)c3nc4ccccc4s3)cccc2C(=O)N([C@H](C)CO)C[C@@H]1C	·	·	·	-0.7	·
Cc1ccc(C(=O)Oc2ccc3ccc(=O)oc3c2)cc1	13.0	-3.7	22.1	-2.3	1.3
C[C@@H]1CN([C@H](C)CO)C(=O)Cc2cc(NC(=O)CCCCCC(=O)Nc3ccccc3N)ccc2O[C@H]1CN(C)Cc1ccc(Oc2ccccc2)cc1	·	·	·	-3.4	·
Cc1ccc(NC(=O)C(=O)NCc2ccc(/C=C(/C#N)C(=O)NCc3cccnc3)o2)cc1C	33.7*	-1.6	0.4	-1.6	-1.0
COc1cc(/C=N/N(C)C)cc(Br)c1O	32.3*	-0.7	2.5	·	-0.8
C[C@H](CO)N1C[C@H](C)[C@H](CN(C)S(=O)(=O)c2cn(C)cn2)Oc2ccc(NC(=O)c3ccncc3)cc2C1=O	·	·	·	1.4	·
C[C@H](CO)N1C[C@H](C)[C@H](CN(C)C(=O)Nc2cc(F)ccc2F)Oc2ncc(-c3cccc(F)c3)cc2C1=O	·	·	·	2.8	·
N#Cc1c(-c2ccc(F)cc2)cc(-c2cccnc2)nc1N	-17.3	1.4	24.3	-0.8	1.0
CCOc1ccc(-c2nnc(-c3cccs3)o2)cc1OCC	18.0	-4.8	25.3	·	-2.9
O=C1/C(=C/c2cccnc2)Oc2cc(OS(=O)(=O)c3ccccc3)ccc21	46.4*	4.2	4.1	-3.5	0.9
C[C@H](CO)N1C[C@H](C)[C@H](CN(C)C(=O)Nc2ccc(F)cc2)Oc2c(NC(=O)Nc3ccc(F)cc3)cccc2C1=O	·	·	·	-0.1	·
